In PubChem BioAssay (EPA / NIEHS):
“And” between values parts separate entries of the source, which are not always exact repeats. Equal entries are not always repeated. Results filed as inconclusive are left out. The source made the active and inactive calls. How the source made its calls, unless noted: active means hit-call score of the fitted dose curve at least 0.9, where 1 is the maximum; inconclusive means response in the unintended direction; inactive means score below 0.9.

Tests used:
[1] = molecular target: Retinoic acid receptor RXR-alpha (Homo sapiens) (UniProt P19793); test: OT_NURR1_NURR1RXRa_0480: Odyssey Thera (OT) 8-hour HEK293T Protein Complementation Assay for Nurr1/retinoid X receptor (RXR) (AID 2283385)
Outline: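 Read-out: fluorescence from protein-fragment complementation between Nurr1 and RXRα in human HEK293T cells, 8 h after dosing. DMSO served as negative control; increased signal counted as activity.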

[2] = molecular target: Retinoic acid receptor RXR-alpha (Homo sapiens) (UniProt P19793); test: OT_NURR1_NURR1RXRa_1440: Odyssey Thera (OT) 24-hour HEK293T Protein Complementation Assay for Nurr1/retinoid X receptor (RXR) (AID 2283386)
Outline: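 Fluorescence PCA read-out; HEK293T; 24 h post-dose; bait/prey fused to reporter fragments; gain-of-signal fit vs DMSO negative control.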

[3] = CEETOX_H295R_11DCORT: CeeTox H295R High-throughput Steroidogenesis Assay for 11-Deoxycortisol (11DCORT) (AID 2283432; active means hit-call score of the fitted dose curve at least 0.9, where 1 is the maximum; inactive means score below 0.9;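 on AC50: 11-deoxycortisol secreted into the medium measured by LC-MS/MS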); settings: actives raise or lower the signal
Outline: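 H295R cells prestimulated 48 h with 10 uM forskolin, then exposed 48 h to chemical in 0.1% DMSO. 11-Deoxycortisol in medium quantified by HPLC-MS/MS after MTBE extraction; bidirectional fit versus DMSO. MTT viability read in same wells.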

[4] = CEETOX_H295R_OHPREG: CeeTox H295R High-throughput Steroidogenesis Assay for OH-Pregnenolone (OHPREG) (AID 2283434; active means hit-call score of the fitted dose curve at least 0.9, where 1 is the maximum; inactive means score below 0.9); settings: actives raise or lower the signal
Outline: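 H295R, 10 uM forskolin pre-stim 48 h; test chemical 48 h, 0.1% DMSO final. MTBE extraction, reverse-phase C18 HPLC-ESI+ MS/MS of medium. Gain/loss vs DMSO; viability by MTT in same wells.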

[5] = CEETOX_H295R_OHPROG: CeeTox H295R High-throughput Steroidogenesis Assay for OH-Progesterone (OHPROG) (AID 2283435; active means hit-call score of the fitted dose curve at least 0.9, where 1 is the maximum; inactive means score below 0.9;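 on AC50: 17alpha-hydroxyprogesterone secreted into medium measured by HPLC-MS/MS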); settings: actives raise or lower the signal
Outline: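 HPLC-MS/MS quantification of 17alpha-hydroxyprogesterone secreted by H295R cells after 48 h chemical exposure, following 48 h 10 uM forskolin prestimulation. Gain or loss of signal fitted relative to DMSO. Viability checked by MTT in the same wells.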

[6] = CEETOX_H295R_CORTIC: CeeTox H295R High-throughput Steroidogenesis Assay for Corticosterone (CORTIC) (AID 2283437; active means hit-call score of the fitted dose curve at least 0.9, where 1 is the maximum; inactive means score below 0.9;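 further: corticosterone secreted into medium quantified by mass spectrometry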); settings: actives raise or lower the signal
Outline: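 48 h forskolin (10 uM) prestim, then 48 h chemical exposure, final DMSO 0.1%. Readout: corticosterone in medium by LC-MS/MS after MTBE extraction. Gain/loss fit vs DMSO; MTT viability in same wells.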

[7] = CEETOX_H295R_CORTISOL: CeeTox H295R High-throughput Steroidogenesis Assay for Cortisol (AID 2283438; active means hit-call score of the fitted dose curve at least 0.9, where 1 is the maximum; inactive means score below 0.9;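 further: cortisol secreted into medium quantified by LC-MS/MS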); settings: actives raise or lower the signal
Outline: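 Read-out: cortisol in culture medium by reverse-phase C18 HPLC with ESI-positive tandem MS, after MTBE liquid-liquid extraction. Cells: human adrenal H295R, forskolin-primed (10 uM, 48 h) before 48 h chemical exposure in 0.1% DMSO.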

[8] = molecular target: Peroxisome proliferator-activated receptor gamma (Homo sapiens) (UniProt P37231); test: OT_PPARg_PPARgSRC1_0480: Odyssey Thera (OT) 8-hour Protein-Complementation Assay for Peroxisome Proliferator-activated Receptor Gamma / SRC-1 Co-activator (AID 2283387)
Outline: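 HEK293T transiently transfected with PPARg and SRC-1 fused to Venus YFP fragments, compounds 8 h at 37C. Fixed, Draq5-stained cells imaged; nuclear/cytoplasmic 488 nm fluorescence ratio over at least 350 cells per image; gain fitted versus DMSO.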

[9] = molecular target: Peroxisome proliferator-activated receptor gamma (Homo sapiens) (UniProt P37231); test: OT_PPARg_PPARgSRC1_1440: Odyssey Thera (OT) 24-hour Protein-Complementation Assay for Peroxisome Proliferator-activated Receptor Gamma/ SRC-1 Co-activator (AID 2283388)
Outline: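 HEK293T transiently transfected with PPARg/SRC-1 split-Venus YFP fusions 48 h before dosing, then treated 24 h at 37C. Fixed cells imaged; nuclear/cytoplasmic 488 nm fluorescence ratio, gain of signal versus DMSO.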

[10] = CEETOX_H295R_ANDR: CeeTox H295R High-throughput Steroidogenesis Assay for Androstenedione (ANDR) (AID 2283436; active means hit-call score of the fitted dose curve at least 0.9, where 1 is the maximum; inactive means score below 0.9;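 further: human H295R adrenal cells exposed for 48 h with androstenedione measured in medium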); settings: actives raise or lower the signal
Outline: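 48 h chemical exposure, H295R cells, DMEM/F12 + ITS+ and Nu-Serum. Medium androstenedione: MTBE extraction, C18 reverse-phase HPLC, ESI+ MS/MS. Fit bidirectional vs DMSO; MTT viability in same wells.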

Measured: AC50

Chain of Peroxisome proliferator-activated receptor gamma (Homo sapiens) (P37231 whole entry, looked up, the tested form may be a part): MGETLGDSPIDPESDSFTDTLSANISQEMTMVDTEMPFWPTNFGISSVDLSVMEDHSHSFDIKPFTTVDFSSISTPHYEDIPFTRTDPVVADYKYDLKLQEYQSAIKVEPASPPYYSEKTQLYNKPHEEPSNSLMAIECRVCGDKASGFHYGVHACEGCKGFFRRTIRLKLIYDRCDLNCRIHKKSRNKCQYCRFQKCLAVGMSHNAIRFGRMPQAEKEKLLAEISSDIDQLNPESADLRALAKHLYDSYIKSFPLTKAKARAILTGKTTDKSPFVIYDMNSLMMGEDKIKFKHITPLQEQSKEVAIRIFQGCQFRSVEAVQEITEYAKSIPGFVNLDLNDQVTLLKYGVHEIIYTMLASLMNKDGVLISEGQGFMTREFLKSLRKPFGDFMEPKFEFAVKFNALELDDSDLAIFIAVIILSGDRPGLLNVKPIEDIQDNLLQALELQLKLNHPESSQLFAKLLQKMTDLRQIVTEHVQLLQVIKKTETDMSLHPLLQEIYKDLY
Chain of Retinoic acid receptor RXR-alpha (Homo sapiens) (P19793 whole entry, looked up, the tested form may be a part): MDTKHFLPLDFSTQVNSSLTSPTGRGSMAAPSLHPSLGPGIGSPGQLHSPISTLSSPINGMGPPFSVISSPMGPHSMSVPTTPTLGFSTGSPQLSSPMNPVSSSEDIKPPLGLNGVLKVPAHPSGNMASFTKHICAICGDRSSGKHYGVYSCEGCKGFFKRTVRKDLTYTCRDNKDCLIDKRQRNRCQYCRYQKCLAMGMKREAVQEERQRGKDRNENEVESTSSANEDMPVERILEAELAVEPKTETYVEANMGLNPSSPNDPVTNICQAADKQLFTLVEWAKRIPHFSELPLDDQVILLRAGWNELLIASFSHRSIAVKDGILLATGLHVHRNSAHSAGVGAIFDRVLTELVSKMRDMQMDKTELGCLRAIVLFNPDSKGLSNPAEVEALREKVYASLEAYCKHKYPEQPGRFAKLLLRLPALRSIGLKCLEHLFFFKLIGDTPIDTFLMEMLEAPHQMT

Cc1cc(Cc2ccc(N)c(C)c2)ccc1N
inactive: [1] | [2]
active: [3] 34.9 µM | [4] 4.69 µM | [5] 1.37 µM | [6] 0.458 µM | [7] 22.9 µM

CC(C)c1cccc(C(C)C)c1
inactive: [1] | [2] | [8] | [9]

CC(=O)[C@@]1(O)CC[C@H]2[C@@H]3CCC4=CC(=O)CC[C@]4(C)[C@H]3CC[C@@]21C
active: [3] 8.94 µM | [4] 14.2 µM | [5] 41.2 µM | [7] 1.12 µM
inactive: [1] | [2] | [6]

Oc1ccccc1O
inactive: [1] | [8] | [3] | [4] | [5] | [6]
active: [2] 16 µM and 23.7 µM

Nc1nc(Cl)nc2c1ncn2[C@H]1C[C@H](O)[C@@H](CO)O1
active: [1] 50 µM and 41.2 µM | [2] 46.7 µM and 44.1 µM | [4] 6.46 µM | [6] 5.64 µM
inactive: [3] | [5] | [7]

Cn1cnc2c1c(=O)[nH]c(=O)n2C
inactive: [1] | [2] | [8] | [9]

C=CCc1ccc(OC)c(OC)c1
inactive: [1] | [2] | [8] | [9]

O=C1OC(c2ccc(O)cc2)(c2ccc(O)cc2)c2ccccc21
active: [5] 1.77 µM
inactive: [1] | [2] | [8] | [4] | [10]

O=C1NC(=O)C(c2ccccc2)(c2ccccc2)N1
inactive: [1] | [2] | [8] | [9] | [3] | [4]
active: [6] 10.4 µM | [7] 26.6 µM

CCC(C)N(C)C(=O)c1cc2ccccc2c(-c2ccccc2Cl)n1 (stereo not drawn)
inactive: [1] | [2] | [8] | [9] | [4] | [10]
active: [5] 3.85 µM

S=c1[nH]c2ccccc2s1
active: [4] 78.9 µM | [5] 73.1 µM
inactive: [2] | [8] | [9] | [3] | [6] | [7]

CCN(CC)CCOc1ccc(C(=C(Cl)c2ccccc2)c2ccccc2)cc1
inactive: [8] | [7]
active: [1] 9.55 µM | [3] 0.104 µM | [4] 0.0411 µM | [5] 0.147 µM | [10] 0.222 µM | [6] 0.039 µM

CCCCOC(=O)CCCCC(=O)OCCCC
inactive: [2] | [8]

CO[C@@H]1COCC[C@@H]1N[C@@H]1CC[C@@](C(=O)N2CCc3ncc(C(F)(F)F)cc3C2)(C(C)C)C1
inactive: [1] | [8] | [9]

O=C(N[C@@H](c1ccccc1)[C@@H]1CCCCN1)c1cccc(C(F)(F)F)c1Cl
inactive: [8]

CS(=O)(=O)c1ccc([C@@H](C[C@H]2CCC(=O)C2)C(=O)Nc2cnccn2)cc1Cl
inactive: [1] | [8] | [9]

Cc1occc(=O)c1O
inactive: [2] | [8] | [9]

Cc1ccc(-c2cc(C(F)(F)F)nn2-c2ccc(S(N)(=O)=O)cc2)cc1
inactive: [8]

C/C=C/C=C/C(=O)O
inactive: [2] | [8] | [9]

C/C=C/c1ccc(OC)cc1
inactive: [1] | [8] | [9]

O=Cc1ccccc1C=O
inactive: [2] | [8] | [9]

CC1=C(C)S(=O)(=O)CCS1(=O)=O
inactive: [1] | [8] | [9] | [3] | [4] | [5] | [10] | [6] | [7]

Cc1cc(SC2=C(O)C[C@@](CCc3ccc(N)cc3)(C(C)C)OC2=O)c(C(C)(C)C)cc1CO
inactive: [1] | [8] | [9]

CCCC[C@H]1CN(CC2CCOCC2)C(=O)OC12CCN(C1(C)CCN(C(=O)c3c(C)ncnc3C)CC1)CC2
inactive: [2] | [8] | [9]

CC(=O)OC1CC(C)OC(C)O1 (stereo not drawn)
inactive: [2] | [8]

O=C(O)c1cccnc1
inactive: [8]

CC(C)(O)c1ccc(CNC(=O)c2cccnc2Oc2ccc(F)cc2)cc1
inactive: [3] | [4] | [5] | [6]
active: [7] 64.9 µM

O=NO
inactive: [2] | [8] | [9]

CN(C)CCCN1c2ccccc2Sc2ccc(Cl)cc21
inactive: [8] | [9]

CCCCCCCCCC[N+](C)(C)[O-]
inactive: [8] | [4] | [6] | [7]
active: [3] 28.5 µM | [5] 31.7 µM | [10] 17 µM

CC(N)=O
inactive: [2] | [8]

O=C(O)CC(O)(CC(=O)O)C(=O)O
inactive: [8] | [9]

NC=O
inactive: [8] | [9]

CC(COCC(C)OC(=O)c1ccccc1)OC(=O)c1ccccc1 (stereo not drawn)
inactive: [1] | [8] | [5] | [7]

CCc1cc(C2=C(C(=O)O)N(c3ccccc3C(F)(F)F)S(=O)(=O)c3ccccc32)cc2c1OCO2
inactive: [2]

O=C1CCCCC1
inactive: [2] | [8]

CC(=O)OCC(COC(C)=O)OC(C)=O
inactive: [2] | [8]

CC1(C)C(=O)NC(=O)N1CO
inactive: [1] | [8] | [9]

O=[Si]=O
inactive: [8]
